Among all 220,000 compounds or so, about 16,000 (7.3%) were called active. Roughly 25% stayed inconclusive and do not appear here. Many of the other results were omitted from the sample, so actives are more common in it than they were. Unmarked numbers belong to inactive results. The call rests on the fitted dose curve; in most records, active means well fitted inhibition curve with a large enough effect (not every such curve was filed as active); inconclusive means small, poorly fitted or top-dose-only effect, or another doubt; inactive means no such curve, though single readings can be large or run the other way.
Target: Aldehyde dehydrogenase 1A1 (Homo sapiens) (UniProt P00352)
Sequence (P00352 whole entry, looked up): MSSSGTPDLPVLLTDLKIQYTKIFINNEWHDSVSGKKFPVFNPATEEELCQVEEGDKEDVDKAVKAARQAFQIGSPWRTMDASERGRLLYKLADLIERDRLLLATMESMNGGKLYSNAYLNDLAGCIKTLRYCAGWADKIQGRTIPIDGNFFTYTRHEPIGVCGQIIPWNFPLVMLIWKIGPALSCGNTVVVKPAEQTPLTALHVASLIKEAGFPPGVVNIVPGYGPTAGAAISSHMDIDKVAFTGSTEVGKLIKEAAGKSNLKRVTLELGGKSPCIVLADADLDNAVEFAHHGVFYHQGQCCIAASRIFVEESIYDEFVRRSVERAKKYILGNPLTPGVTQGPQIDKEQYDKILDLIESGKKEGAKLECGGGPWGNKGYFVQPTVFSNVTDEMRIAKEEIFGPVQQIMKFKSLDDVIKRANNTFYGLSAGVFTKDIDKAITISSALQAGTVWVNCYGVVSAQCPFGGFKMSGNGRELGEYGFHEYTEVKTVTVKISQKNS
Test: qHTS Assay for Inhibitors of Aldehyde Dehydrogenase 1 (ALDH1A1);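 on activity, negative = inhibition: plate controls were no enzyme wells and a reference inhibitor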
Details: Purified ALDH1A1, NADH fluorescence, propionaldehyde substrate; series mostly up to 75.3 µM; activity, negative = inhibition: at the top concentration
Potency means the concentration at half of the fitted maximal effect.

Compound | activity, negative = inhibition [%] | Potency
COc1cc(NC(=O)c2cccs2)ccc1NC(=O)c1ccccc1Cl | -13.3 | –
Cc1ccccc1-n1cc(CNC(=O)CC2C(=O)NCCN2C/C=C/c2ccccc2)cn1 (configuration not stated) | 7.17 | –
O=C(O)c1ccccc1-c1ccccc1C(=O)Nc1nccs1 | -6.84 | –
Cc1csc(/N=C/N(C)C)c1C#N | -6.21 | –
O=[N+]([O-])c1ccc(N/N=C/c2ccccc2)cc1 | – | 14.1 µM (active)
O=C(O)/C=C/c1ccc(OCCCF)cc1 | -4.97 | –
Cn1nc(C(F)(F)F)c2cc(C(=O)N3CCOCC3)sc21 | 5.73 | –
OC[C@H]1O[C@@H](n2cnc3c(N[C@H]4CC5CCC4C5)ncnc32)[C@H](O)[C@@H]1O (some centres not stated) | 6.91 | –
CCOC(=O)c1c(NC(=O)c2ccc(N3CCOCC3)c([N+](=O)[O-])c2)sc(C)c1C | -13.7 | –
O=C1CCCN1CCCNC(=S)Nc1ccc(F)c(Cl)c1 | -2.84 | –
CN1CCN(c2ccc(NC(=O)c3ccc4c(c3)OCCO4)cc2Cl)CC1 | -6.09 | –
CC(=O)N1CCN(S(=O)(=O)c2cccc(C(=O)NC3CCC(C)CC3)c2)CC1 (configuration not stated) | -8.41 | –
O=C(CN1CCN(c2ccc(O)cc2)CC1)NC1CCCc2ccccc21 (configuration not stated) | – | 11.2 µM (active)
Cc1ccc(S(=O)(=O)N2CCN(C(=O)c3cccs3)CC2)cc1 | 8.32 | –
CCOC(=O)c1cn(Cc2cccc(C)c2)nn1 | -9.64 | –
Cc1ccc(SCC(=O)Nc2ccc3c(c2)OCCO3)cc1 | -11.8 | –
CCS(=O)(=O)c1ccc(C(=O)NC)c(Cl)c1Cl | -5.81 | –
CCc1nc2ccccc2c(C(=O)OC2CCCCC2=O)c1C (configuration not stated) | 0.702 | –
CCOC(=O)c1cnc2c(c(C)nn2CC)c1Cl | -22.9 | –
CC(C)(C)OC(=O)N1CCC(NC(=O)c2[nH]cnc2C(=O)N[C@@H](Cc2ccccc2)C(=O)OCc2ccccc2)CC1 | -3.65 | –
COc1ccccc1-c1nnc(SCC(=O)Nc2cc(C)on2)o1 | 10.9 | –
CCc1c(C)sc(NC(=O)OC)c1C(=O)N1CCOCC1 | 0.994 | –
Cc1nonc1NC(=O)CSc1nc2ccccc2cc1C#N | 4.78 | –
CCc1nc(C)cn1S(=O)(=O)c1cc([N+](=O)[O-])ccc1Cl | – | 7.94 µM (active)
Cc1ccsc1/C=C1\SC(N2CCOCC2)=NC1=O | – | 14.1 µM (active)
CC(=O)Nc1ccc(S(=O)(=O)Nc2ccc(-c3ccc4nnc(C)n4n3)cc2)cc1 | -0.516 | –

Compound | activity, negative = inhibition [%] | Potency
CCOC(=O)Cc1csc(NC(=O)CSc2nnc(-c3cccnc3)n2Cc2ccco2)n1 | -6.11 | –
COc1cc(OC)cc(-c2nnc(SCC(=O)Nc3ccc(C(=O)O)cc3)s2)c1 | -8.2 | –
COc1ccccc1N(C)S(=O)(=O)c1ccc(Cl)c(C(=O)N2CCC(C(N)=O)CC2)c1 | 3.35 | –
CCOC(=O)C1CCN(S(=O)(=O)c2cc(F)ccc2OC)CC1 | 5.21 | –
CCCN(CC(=O)Nc1ccc(OC)c(OC)c1)CC(=O)Nc1ccc(F)c(F)c1F | -1.85 | –
CC(C(=O)NC1CCCC1)N(c1ccc(Oc2ccccc2)cc1)S(C)(=O)=O (configuration not stated) | 6.52 | –
CCOc1ccc(NS(=O)(=O)c2ccc(OCC(=O)NCCCOC)cc2)cc1 | 0.65 | –
COC(=O)c1ccc(NC(=O)CSc2nnc(CNc3ccc(OC)cc3)n2C)cc1 | – | 28.2 µM (active)
C=CCn1cc(C(=O)NCc2ccc(Cl)cc2)c(=O)c2cc(S(=O)(=O)N(CC)CC)ccc21 | -2.01 | –
O=C(O)/C=C/c1ccc(S(=O)(=O)N2CCCCCC2)cc1 | 1.8 | –
CCOc1ccc(-c2ccc(SCC(=O)N3CCOCC3)nn2)cc1 | 1.06 | –
CCCCCCCCCCCCN1C(=O)CSC1c1cccnc1 (configuration not stated) | -14.6 | –
Cc1n[nH]c(=O)n1-c1ccc(C(C)C)cc1 | 9.21 | –
Cc1nn(Cc2ccc(F)cc2)c(C)c1NC(=O)c1cccnc1Cl | 10.5 | –
Cc1cccc(CSc2nnc(C)c(=O)n2N)c1 | 14.4 | –
Cn1c2c(c(=O)n(C)c1=O)[C@@H]1c3c(ccc4ccccc34)OC[C@@H]1CO2 | 26.5 | –
CCOC(=O)NC(=O)/C(C#N)=C\c1ccccc1 | – | 7.08 µM (active)
COc1ccc(N=Nc2ccc(O)c(P(=O)(c3ccccc3)c3ccccc3)c2)cc1 | 6.87 | –
N#CC1=C(SCc2ccc(C#N)cc2)N=C(N)C(c2nc(-c3ccccc3)cs2)C12CCCCC2 (configuration not stated) | 5.56 | –
COc1ccccc1C(=O)NN1C(=O)C2C3C=CC(O3)C2C1=O (configuration not stated) | – | 20 µM (active)
CCOC(=O)N1CCN(CCC(=O)Nc2cc(OC)ccc2OC)CC1 | -8.02 | –
CCOCCCNC(=S)N1CCC(NC(=O)C2CCCCC2)CC1 | 6.18 | –
Cc1noc(C)c1S(=O)(=O)Nc1cc(C(F)(F)F)ccc1N1CCOCC1 | 8.81 | –
CCn1c(SCC(=O)c2ccc(Cl)s2)nnc1-c1cccs1 | -17.9 | –
Cc1cc(/C=N/NC(N)=O)c(C)n1C1CCCCC1 | -3.75 | –
COc1ccc(CC(NC(C)=O)C(=O)NC2CCN(C(=O)c3ccc(OC)c(OC)c3)CC2)cc1OC (configuration not stated) | 4.43 | –
